# Data reported in PubChem BioAssay (NCI).
# This is part of a sample that, as a whole, favours compounds with a hit. Of some 83,000 tested, about 20% had one in any assay.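 Cells were grown in 96-well plates and exposed to the test compound at a single concentration for 48 hours; results are reported as percent growth, with values below 10 considered active.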 A number with no mark means an inactive call. Calls of active or inactive are those of the source.
# Columns and labels:
# Assay in all cases: NCI-60 one-dose screen, 48 h (100 = growth as untreated, 0 = no growth, -100 = all killed)
# Conditions in all cases: 10 µM unless noted
# [1] = test system: EKVX NSCLC
# [2] = test system: SN12C renal
# [3] = test system: UO-31 renal
# [4] = test system: ACHN renal
# [5] = test system: A498 renal
# [6] = test system: CCRF-CEM leukemia
# [7] = test system: MOLT-4 leukemia
# [8] = test system: CAKI-1 renal
# [9] = test system: TK-10 renal
Structure (SMILES),growth [1],growth [2],growth [3],growth [4],growth [5],growth [6],growth [7],growth [8],growth [9]
CCSc1ccc([C@@H]2[C@@H](O)C(=O)N2c2cc(OC)c(OC)c(OC)c2)cc1,52.3%,38.8%,50.5%,32.7%,-10.6% (active),11.9%,10.8%,–,–
COc1cc(Nc2ccnc3ccc(Br)cc23)cc(OC)c1OC,53.4%,41.5%,40.2%,–,-7.03% (active),32.8%,32.1%,31.9%,–
COc1ccc(/C(=C\c2ccc3c(c2)OCO3)C(=O)Nc2nc3ccc(F)cc3s2)cc1OC,103%,115%,68.5%,–,98.3%,–,94.4%,86.5%,119%
CCOc1cccc(/C=N/NC(=O)Cc2ccc(Nc3ccnc(C(F)(F)F)c3)cc2)c1O,20.4%,43%,3.59% (active),6.94% (active),91.9%,-21.7% (active),40.6%,36.8%,–
CN1CCN(Cc2ccc(NC(=O)c3cncc(C#Cc4ncc5ccccn45)c3)cc2C(F)(F)F)CC1,43.9%,24%,5.98% (active),–,11.4%,8.69% (active),17.8%,1.78% (active),53.4%
COc1ccc(/C(=C\c2cc(OC)c(OC)c(OC)c2)C(=O)N2CCCNCC2)cc1,104%,106%,85.9%,109%,99.1%,99.9%,94.7%,–,–
CC(=O)OC1Oc2cc(C)c(C)cc2-c2oc(=O)c(-c3ccc(F)cc3)cc21 (configuration not stated),81.7%,83.2%,62.2%,–,47.9%,36%,–,–,120%
Oc1ccc(Nc2ncnc3c2sc2ncccc23)cc1,–,17.1%,-9.84% (active),9.05% (active),8.96% (active),16%,12.2%,13.1%,59.7%
COc1cc(C2CC(c3ccc(Nc4ccnc5cc(Cl)ccc45)cc3)=NN2c2ccccc2)cc(OC)c1OC (configuration not stated),–,76.3%,57.8%,77.1%,61%,47.5%,62.3%,48.2%,89.8%
CCOC(CN1CCN(CC(C)C(=O)c2ccccc2)CC1)c1ccccc1 (configuration not stated),–,98.6%,89%,106%,97.1%,84.7%,105%,93.7%,115%
Cc1nc2ccc(Nc3nc(N4CCOCC4)nc(N4CCN(C)CC4)n3)cc2n1Cc1ccccc1,–,113%,62.7%,94.7%,40.6%,79.9%,–,102%,87.2%
CC(C)NC(=O)OCC#CCOC(=O)NC(C)C,–,102%,79.8%,108%,104%,103%,101%,91.7%,99.3%
CCN(CC)C(Cl)=Nc1ccc(Cl)cc1,–,99.2%,87.8%,98.5%,99.6%,100%,95.7%,103%,101%
O=C(CI)NCCNc1cccc2c(S(=O)(=O)O)cccc12,–,94.7%,93.4%,107%,92.7%,100%,98.3%,109%,111%
O=C(Nc1ccc(Oc2ccc(Nc3nc4ccccc4s3)cc2)cc1)Nc1ccc(Cl)c(C(F)(F)F)c1,–,1.99% (active),14.1%,3.09% (active),-18.3% (active),5.88% (active),5.65% (active),12.4%,12.6%
NS(=O)(=O)c1ccc(N2N=C(c3cccs3)CC2c2ccccc2O)cc1 (configuration not stated),–,16.5%,34.9%,15.9%,-13.2% (active),4.36% (active),8.13% (active),24.2%,23.5%
Clc1ccc(Nc2ncnc3c2sc2ncccc23)cc1,–,20.5%,-13.8% (active),14.7%,18.7%,21.2%,15%,15.3%,59.3%
Cc1cc(C)c2c(NC(=O)Nc3ccc(Cl)c(Cl)c3)n[nH]c2n1,–,103%,90.2%,109%,101%,102%,98.3%,91.6%,112%
Cc1ccc(S(=O)(=O)NC(CCC(=O)Nc2ccc(Cl)cc2)C(=O)Nc2ccc(Cl)cc2)cc1 (configuration not stated),–,39.8%,38.2%,30%,-0.58% (active),4.45% (active),10.7%,41.9%,25.7%
O=C1CC2(O)CSc3nc(=O)cc(n32)N1 (configuration not stated),–,96.9%,82.7%,101%,104%,101%,107%,92.5%,106%
C=CCn1c(C)nc2cc(Nc3nc(N4CCCC4)nc4nc[nH]c34)ccc21,–,36.8%,61.2%,17.8%,1.35% (active),83.9%,89%,89%,11.8%
CC(=O)Nc1nonc1-c1nc2ccccc2n1Cc1ccc(C(C)(C)C)cc1,–,82.2%,46.1%,82.1%,-4.2% (active),78.4%,51.7%,69%,95.5%
[Ag].[Ag].[NH-]S(=O)(=O)c1ccc(N=Nc2cc(N=Nc3ccc(S([NH-])(=O)=O)cc3)c3c(NC(=O)C(Cl)Cl)cccc3c2OC(=O)C(Cl)Cl)cc1.[c-]1nccs1.[c-]1nccs1,–,89.6%,69.4%,52.3%,101%,44.7%,78.4%,59.1%,108%
CC(=O)N1N=C(c2ccc(C)cc2)CC1c1cn(-c2ccccc2)nc1-c1cccc(Nc2ccnc3cc(Cl)ccc23)c1 (configuration not stated),–,46.2%,77.1%,81.2%,82.2%,-19.7% (active),23.4%,101%,61.3%
COc1cc(C2CC(c3cccc(Nc4ccnc5cc(Cl)ccc45)c3)=NN2c2ccc(Cl)cc2)cc(OC)c1OC (configuration not stated),–,57.1%,23.6%,41.5%,64.9%,63.1%,–,-1.85% (active),76.7%
